# Measured values: PubChem BioAssay AID1851 (National Center for Advancing Translational Sciences (NCATS), 2009)
# Several values for one entry are separate records, joined by “and”; a condition that tells them apart may be missing. Equal entries are not always repeated. The whole screen tested about 16,000 compounds, of which about 2,600 (16%) were called active. About 20% were inconclusive and are not listed. Not all results are given here. A number with no mark means an inactive call. The call rests on the fitted dose curve; in most records, active means well fitted curve in the direction sought with a large enough effect; inconclusive means small, poorly fitted or top-dose-only effect, or effect the other way; inactive means no such curve, though single readings can be large or run the other way.
# Target: Cytochrome P450 2D6 (Homo sapiens) (UniProt P10635)
# Experiment: Cytochrome panel assay with activity outcomes
# Details: recombinant CYP, pro-luciferin dealkylation, luminescence, p450-cyp2d6; series mostly up to 57.1 µM; activity, negative = inhibition: at the top concentration
# On the % scale 0 is the no-effect control and ±100 the full control effect.
# Chain of Cytochrome P450 2D6 (Homo sapiens) (P10635 whole entry, looked up): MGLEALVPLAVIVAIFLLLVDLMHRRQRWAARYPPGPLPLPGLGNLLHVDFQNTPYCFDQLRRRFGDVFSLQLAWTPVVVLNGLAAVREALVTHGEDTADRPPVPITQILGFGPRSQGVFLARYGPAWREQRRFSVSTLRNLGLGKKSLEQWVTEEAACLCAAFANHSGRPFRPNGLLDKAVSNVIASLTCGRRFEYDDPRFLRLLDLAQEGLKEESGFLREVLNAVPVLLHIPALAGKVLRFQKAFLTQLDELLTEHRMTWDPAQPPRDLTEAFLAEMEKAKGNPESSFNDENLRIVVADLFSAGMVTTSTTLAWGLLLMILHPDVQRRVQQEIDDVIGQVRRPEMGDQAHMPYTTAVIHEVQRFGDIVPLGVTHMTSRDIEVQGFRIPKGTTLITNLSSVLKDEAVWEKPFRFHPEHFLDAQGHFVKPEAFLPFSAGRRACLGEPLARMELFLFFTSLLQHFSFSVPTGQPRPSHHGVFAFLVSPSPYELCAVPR
Structure (SMILES),"activity, negative = inhibition",AC50
O=C(Nc1ccc2ccccc2c1)[C@H]1C[C@@H]1[C@H](NP(=O)(c1ccccc1)c1ccccc1)c1ccccc1,14%,–
CCOC(=O)c1cc(-c2ccccc2)sc1NC(=S)Nc1cc(C)ccn1,-4.98%,–
CC(C)CCNC(=O)Cc1ccccc1[N+](=O)[O-],-21.8%,–
O=C(O)c1c(Br)c(Br)c(Br)c(Br)c1C1c2ccc(O)cc2Oc2cc(O)ccc21,-6.23% [at 11.4 µM],–
CCOc1cccc(/C(O)=C2/C(=O)C(=O)N(Cc3cccnc3)C2c2ccco2)c1 (stereo not given),7.28%,–
COC(=O)CSc1nc(C)cc(C(F)(F)F)c1C#N,15.4%,–
C/C(CCC(=O)OC[C@@H]1O[C@H](C#Cc2ccccc2)C=C[C@@H]1Oc1ccc(C)cc1)=N/O[C@@H](C)CN1CCCc2nc(C)c(C)cc21,–,3.16 µM (active)
COc1ccc(Oc2ncc3nc(-c4cn(C)c5ccccc45)c(=O)n(C)c3n2)cc1,0.352%,–
CC1=C(C#N)C(NC(=O)C2CCCCC2)(C(F)(F)F)C(=O)N1 (stereo not given),6.67%,–
CC(=O)c1[nH]c(C)c(C(C)=O)c1C,-1.55%,–
N[C@@H](C(=O)O)c1ccc(O)c(C(=O)O)c1,-5.56%,–
CS(=O)(=O)N1CCC2(CCCN(C(c3ccccc3)c3ccccc3)C2)CC1,–,5.01 µM (active)
CCOC(=O)CSc1nc(-c2ccccc2)nc2ccccc12,-8.14%,–
Cc1ccc2nc(C3CCCN(C(=S)Nc4ccccc4C)C3)[nH]c2c1 (stereo not given),–,2 µM (active)
CCOC(=O)c1[nH]c(C(=O)O)c(CCC(=O)OC)c1C,1.16%,–
COC(=O)[C@H](N)Cc1ccc(Cl)cc1,-5.04%,–
CCOc1nc(NC(C)C)nc(NC(C)C)n1,2.84%,–
N[C@@H](CSS(=O)(=O)O)C(=O)O,-1.36%,–
CCCS(=O)(=O)N1CCN(CC2CC=CCC2)CC1 (stereo not given),–,1.12 µM (active)

Structure (SMILES),"activity, negative = inhibition",AC50
Cc1c(Nc2cc(N3CCCC(C)C3)c3nonc3c2[N+](=O)[O-])c(=O)n(-c2ccccc2)n1C (stereo not given),1.82%,–
O=C(CSc1nnc2c(n1)[nH]c1ccc(F)cc12)OCc1ccccc1,2.72%,–
CCc1sc(-c2c(C#N)c(N)nc3c2CCCCCC3)cc1[N+](=O)[O-],-11.8%,–
O=C1OC2CC3CC1CC(O)(C3)C2 (stereo not given),2.14%,–
Sc1ccc2ccccc2c1CNCc1ccccc1,–,1.26 µM (active)
COc1ccc2nc(/N=C\N(C)C)sc2c1,-10.1%,–
Cc1cc(C)c(C(N)=O)c(SCC(=O)c2ccc(Cl)cc2)n1,-3.15%,–
COc1cc(/C=C(/NC(=O)c2ccccc2Cl)C(=O)O)cc(OC)c1OC,3.9%,–
COc1ccc(C)cc1NC(=O)CSc1nnc(-c2ccc(OC)c(OC)c2)n1N,-12.9%,–
O=C1N/C(=C\c2ccc(N3CCOCC3)c(F)c2)C(=O)N1Cc1ccccc1,7.66%,–
O=C(c1cnccn1)N1CCC2(CCCN(C(c3ccccc3)c3ccccc3)C2)CC1,–,10 µM (active)
C[C@]12CC[C@H]3c4ccc(OC[C@H]5CO5)cc4CC[C@H]3[C@H]1CC[C@@H]2O,-13.3% [at 11.4 µM],–
C[C@@H](CN(C)C)CN1c2ccccc2CCc2ccccc21,–,12.6 µM (active) and 5.01 µM (active)
FC(F)(F)c1nnc2c(Sc3ccc(Cl)cc3)nc3ccccc3n12,1.4%,–
O=C(Nc1cccc(C(F)(F)F)c1)N(Cc1ccc(Cl)cc1)CC(O)C(F)(F)F (stereo not given),–,15.8 µM (active)
Cn1c(CCNC(=O)c2ccccc2Cl)n[nH]c1=S,-4.47%,–
CC(C)C(=O)Nc1ccc(NC(=O)c2cccnc2)cn1,-0.795%,–
COc1ccc([C@H](O)c2ccccn2)cc1,0.937% [at 11.4 µM],–
CCN(CC)C(=O)C1CCCN(c2ccc([N+](=O)[O-])cc2/C=N/NC(=O)c2ccc([N+](=O)[O-])cc2)C1 (stereo not given),-13.6%,–
COc1ccc(N2CCN(C(=N)/C(C(C)=O)=C(\C)O)CC2)cc1,-2.81%,–
